Results filed as inconclusive are left out. Calls of active or inactive are those of the source. Calls follow the shape of the dose curve; as a rule, active = well fitted inhibition curve with a large enough effect; inconclusive = small, poorly fitted or top-dose-only effect; inactive = flat fitted curve, though single readings scatter.
Experiments:
Experiment in all cases: qHTS profiling for inhibitors of Plasmodium falciparum proliferation (AID 504749); also: nearly all actives have a fitted effect of over 60% in size
Settings in all cases: P. falciparum in erythrocytes, SYBR Green DNA, 72 h; series mostly up to 28.7 µM
[1] = system: CP315
Outline: (§1)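 SYBR Green fluorescence (ex 485 nm, em 535 nm) reports parasite DNA after 72 h compound exposure of infected red cells at 0.3% parasitemia, 2.5% hematocrit; signal normalized to 0.29 uM artemisinin and vehicle wells.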

[2] = system: CP325
Outline: as §1

[3] = system: CP329
Outline: as §1

[4] = system: CP335
Outline: as §1

[5] = system: DFO2036
Outline: as §1

[6] = system: DIV14
Outline: as §1

[7] = system: DIV17
Outline: as §1

[8] = system: DIV30
Outline: as §1

[9] = system: Dd2
Outline: as §1

[10] = system: ECU
Outline: as §1

Measured: Potency
Potency is read from the fitted curve at half-maximal effect.

CCN1/C(=C/C=C/c2sc3ccccc3[n+]2CC)Sc2ccccc21
active: [1] 757 nM | [2] 601 nM | [3] 426 nM | [4] 107 nM | [5] 100 nM | [6] 478 nM | [7] 478 nM | [8] 675 nM | [9] 112 nM | [10] 224 nM

O=C(Nc1ncc([N+](=O)[O-])s1)c1cccs1
inactive: all assays above

C=C[C@@]1(C)CC(=O)[C@]2(O)[C@@]3(C)[C@@H](O)CCC(C)(C)[C@@H]3[C@H](O)[C@H](OC(C)=O)[C@@]2(C)O1
inactive: all assays above

CCCCC(CC)COC(=O)/C=C/c1ccc(OC)cc1 (stereo not given)
inactive: all assays above

COc1ccc(/C=N/NC(=O)c2ccncc2)cc1OC
inactive: all assays above

OCc1ccccn1
inactive: all assays above

CCOC(=O)[C@H](CCc1ccccc1)N[C@@H](C)C(=O)N1[C@H](C(=O)O)C[C@H]2CCCC[C@@H]21
inactive: all assays above

CCCCCCCCCCCCCCCCO
inactive: all assays above

CCc1oc2ccccc2c1C(=O)c1cc(Br)c(O)c(Br)c1
inactive: all assays above

COc1cc(C)nc(-n2nc(C)cc2OC)n1
inactive: all assays above

CC(=O)Oc1ccc(C)cc1
inactive: all assays above

CC(=O)OC[C@H]1O[C@@H](n2ncc(=O)[nH]c2=O)[C@H](OC(C)=O)[C@@H]1OC(C)=O
inactive: all assays above

NCCNC(=O)c1ccc(Cl)cn1
inactive: all assays above

NS(=O)(=O)Cc1noc2ccccc12
inactive: all assays above

CC(=O)OCC(=O)[C@H]1CC[C@H]2[C@@H]3CCC4=CC(=O)CC[C@]4(C)[C@H]3CC[C@]12C
inactive: all assays above

CCN(CC)CCNC(=O)c1cc(Br)c(N)cc1OC
inactive: all assays above

CCOC(=O)c1ccc(N)cc1
inactive: all assays above

Nc1ccc(C(=O)NCC(=O)O)cc1
inactive: all assays above

CCN(CC)CCNC(=O)COc1ccc(OC)cc1
inactive: all assays above

CCCCCCCCCCCCSCCOCCO
inactive: all assays above

COc1cc(C(=O)N2CCCCCCC2)cc(OC)c1OC
inactive: all assays above

Cc1cccc(C)c1NC(=O)c1ccccc1C(=O)O
inactive: all assays above

CCCN(CCC)S(=O)(=O)c1ccc(C(=O)O)cc1
inactive: all assays above

FC(F)(F)C(F)(F)C(F)(F)C(F)(F)C(F)(F)C(F)(F)C(F)(F)C(F)(F)Br
inactive: all assays above

NS(=O)(=O)c1cc(C(=O)O)cc(N2CCCC2)c1Oc1ccccc1
inactive: all assays above

O=C(O)CCNC(=O)c1ccccc1
inactive: all assays above

C/C=C/C=N/NC(=O)c1ccncc1
inactive: all assays above

O=C(O)Cc1csc(-c2ccc(Cl)cc2)n1
inactive: all assays above

CCC1Nc2cc(Cl)c(S(N)(=O)=O)cc2S(=O)(=O)N1 (stereo not given)
inactive: all assays above

NC(=O)c1ccccc1O
inactive: all assays above

N#CCC(=O)NN
inactive: all assays above

Cc1nc(-c2ccc(Cl)cc2)oc1COC(C)(C)C(=O)O
inactive: all assays above

CC1=C(C(=O)O)N2C(=O)[C@@H](NC(=O)[C@H](N)c3ccccc3)[C@H]2SC1
inactive: all assays above

CCCCNC(=O)NS(=O)(=O)c1ccc(N)cc1
inactive: all assays above

CCc1oc2ccccc2c1C(=O)c1cc(I)c(O)c(I)c1
inactive: all assays above

C#C[C@]1(O)CC[C@H]2[C@@H]3CCC4=CC(=O)CC[C@@H]4[C@H]3CC[C@@]21CC
inactive: all assays above

COc1cc(C(=O)NCc2ccc(OCCN(C)C)cc2)cc(OC)c1OC
inactive: all assays above

O=C(O)C(Cc1cc(I)c(O)c(I)c1)c1ccccc1 (stereo not given)
inactive: all assays above

CCCCN=C(N)N=C(N)N
inactive: all assays above

NC(=S)N/N=C/c1cccnc1
inactive: all assays above

CC(C)CCCC(C)N (stereo not given)
inactive: all assays above

Cc1c(-c2ccccc2)oc2c(C(=O)OCCN3CCCCC3)cccc2c1=O
inactive: all assays above

Cc1ccccc1OCC(O)CO (stereo not given)
inactive: all assays above

C[C@@H](O)[C@H]1C(=O)N2C(C(=O)O)=C(S[C@@H]3CN[C@H](CNS(N)(=O)=O)C3)[C@H](C)[C@H]12
inactive: all assays above

CC(=O)Nc1ccc(CC(=O)O)cc1
inactive: all assays above

O=C1C(O)=C(O)C(=O)C(O)=C1O
active: [9] 10000 nM
inactive: all other assays above

From PubChem BioAssay (NCATS)
